Shown are actives, neighbours in structure and some others; about 4.1% of the full set was active somewhere.
hcDAF12 agonist – activates DAF-12 receptor from parasite H. contortus; HEK293 hcDAF-12 lit1-tk-luc reporter, luminescence; 0% DMSO, 100% Δ7-dafachronic acid; activation, % at 6.8 µM; hit rate 1.4% among 370,000;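 active means activation above the mean of all tested compounds plus 3 SD, cut at about 5.5% in these data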;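 further: 100% = response to 3 µM Δ7-dafachronic acid high control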
DAX1 inh-1 – DAX1 (NR0B1) inhibition, primary screen | HEK293T StAR-luciferase reporter, SF-1/DAX-1 repression relief | hit rate 1.1% among 370,000 | inhibition, % at 6.8 µM | AID 652010;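 active means inhibition above the mean over all tested compounds plus 3 SD, cut at about 3.6% in these data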;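 further: 0% = DAX-1 cells with DMSO and 100% = cells lacking DAX-1 with DMSO; higher inhibition means more luminescence from relief of DAX-1 repression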
ssDAF12 agonist – S. stercoralis DAF-12 activation, primary screen; activation, % at 6.8 µM; HEK293 ssDAF-12/GRIP1 lit1-tk-luc reporter, luminescence; % of 3 µM dafachronic acid response; hit rate 1% among 370,000;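 active means activation above the mean over all tested compounds plus 3 SD, cut at about 0.9% in these data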;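 further: 0% = DMSO-only wells and 100% = 3 µM delta7-dafachronic acid wells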
DAX1 inh-2 – inhibits human nuclear receptor DAX1. hit rate 0.99% among 340,000. P51843. AID 504766. inhibition, % at 6.75 µM. HEK293 Gal4-DAX1 luciferase reporter, luminescence;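 active means inhibition above the mean over all tested compounds plus 3 SD, cut at about 4.2% in these data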;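 further: 0% = DAX1-transfected cells with DMSO and 100% = empty-vector control cells with DMSO; inhibition shows as a rise in luminescence from relieved DAX1 repression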
Target sequence (P51843 207-470 limits assumed): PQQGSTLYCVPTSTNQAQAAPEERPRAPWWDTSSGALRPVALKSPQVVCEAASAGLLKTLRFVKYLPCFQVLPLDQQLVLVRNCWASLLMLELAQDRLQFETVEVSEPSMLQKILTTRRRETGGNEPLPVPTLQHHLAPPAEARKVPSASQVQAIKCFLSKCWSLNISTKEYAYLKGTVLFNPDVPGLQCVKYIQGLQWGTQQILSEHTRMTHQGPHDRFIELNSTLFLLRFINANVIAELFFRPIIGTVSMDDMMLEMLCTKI
hgDAF-12 ag – hgDAF-12 agonism, primary luciferase screen; HEK293 GAL4-hgDAF12 UAS-luciferase reporter, agonist luminescence; normalized to butyrate control; activation, % at 6.8 µM; hit rate 1.8% among 370,000; AID 687014;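 active means activation above a cutoff set at the mean of all screened compounds plus 3 SD, cut at about 10% in these data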;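 further: 0% = DMSO wells and 100% = sodium butyrate wells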
Numbers without * were called inactive; . = not tested or not shown.

SMILES	hcDAF12 agonist	DAX1 inh-1	ssDAF12 agonist	DAX1 inh-2	hgDAF-12 ag
CC(=O)NC(Cc1cccc(F)c1)C(=O)NC1CCN(C(=O)c2cccc(C)c2)CC1 (configuration not stated)	0	0	-1	5.4*	-3
Cn1c(C(=O)NCCc2c[nH]c3ccccc23)cc2sccc21	5.9*	2	2.5*	0	12*
COc1ccc(Nc2cc(C)c3ccccc3n2)cc1	-1	1	-1	1	11*
O=C1c2ccccc2/C(=C\c2ccc(O[C@@H]3CCCCO3)cc2)N1c1ccccc1	2	1	-1	.	11*
CN(C)C(/C=C/Nc1cccc([N+](=O)[O-])c1)=C(C#N)C#N	-1	0	1	2	3
O=C(O)c1ccc(/C=N/Nc2nc3ccccc3[nH]2)cc1	-1	0	0	8.9*	2
COc1ccc(OCc2cc(C(=O)N(C)Cc3cc(C)no3)no2)c(Cl)c1	3	1	0	4	12*
COc1ccc(CN2CN(S(=O)(=O)c3cccs3)c3nc4ccccc4nc32)cc1	2	1	0	2	13*
N/C(=N\OC(=O)CSc1ccccc1)c1ccncc1	5.7*	4	0	2	8
Cc1ccc2c(c1)NC(=O)C(CC(=O)NC1CCCCC1C)O2 (configuration not stated)	0	0	-2	4.8*	-1
CN(c1ccccc1)S(=O)(=O)c1cccc(NC(=O)CN2C(=O)NC3(CCCC3)C2=O)c1	1	2	-1	0	1
Cc1ccc(/C=C/C(=O)N2CCc3ccccc3C2)cc1	1	0	0	0	3
O=C(CSc1nc2ccccc2s1)N1CCCCC1	4	2	1	3	12*
O=C(COn1nnc2ccc(C(F)(F)F)cc21)Nc1c(Cl)cccc1Cl	0	1	15*	-2	-2
COCc1cc(S(=O)c2ccc(Cl)cc2)nc(C)n1 (configuration not stated)	1	0	-1	0	-1
CC1CCN(C(=O)c2cc(-c3ccc4c(c3)OCO4)on2)CC1	4	2	0	1	12*
O=S(=O)(c1ccc(OC(F)(F)F)cc1)N1CCCC(N2CCOCC2)C1 (configuration not stated)	0	0	-1	4.6*	2
O=C(O)C1CCN(C(=O)CSc2nc3ccccc3s2)CC1	2	0	0	0	0
COc1cccc(CC(NC(C)=O)C(=O)NC2CCN(c3nnnn3-c3ccccc3)CC2)c1 (configuration not stated)	-1	0	-1	4.3*	0
COc1cccc(C#Cc2c(CO)[nH]c3ccccc23)c1	6.2*	0	1	0	1
COc1cc(/C=N/N2CCOCC2)ccc1OCc1ccc(Cl)cc1	3	3	-1	1	10
Cc1ccc(NC(=O)CSc2nnc(-c3cc(-c4ccc(Cl)cc4)n[nH]3)n2N)cc1	4	0	-1	.	3
CSc1ccccc1NC(=O)c1cc(C(C)C)on1	6.4*	1	0	1	5
O=C(NCCc1ccccc1)C1CCC(Cn2c(=O)c3ccccc3n(Cc3cccc(Cl)c3)c2=O)CC1 (configuration not stated)	2	0	0	6.0*	4
C1CCc2nc3c(nc2C1)CCCC3	-1	1	-1	5.0*	1
SMILES	hcDAF12 agonist	DAX1 inh-1	ssDAF12 agonist	DAX1 inh-2	hgDAF-12 ag
NC1=[N+](Cc2ccccc2)C[C@H]2C(=C3CCCC[C@H]3n3c(=O)n(-c4ccccc4)c(=O)n32)N1	-1	-2	-1	.	0
Cc1ccccc1S(=O)(=O)Oc1ccc2ccc(O)cc2c1	2	0	-1	2	9
CCOc1ccccc1NC(=O)c1cc2ccccc2o1	5	0	0.9*	1	7
CCCCNC(=O)C1(C(=O)C2CC2)CC(C(=O)OCC)=NO1 (configuration not stated)	-1	1	0	.	-2
COc1ccc(C(=O)Nc2ccc3[nH]ncc3c2)cc1	3	2	1	-4	13*
O=C(CCCN1C(=O)/C(=C\c2ccccc2)SC1=S)Nc1cccc(C(=O)O)c1	0	0	-1	-1	0
Cn1c(CN2CCN(C(=O)c3ccccc3)CC2)nc2cc([N+](=O)[O-])ccc21	0	1	0.9*	-2	-3
O=C(Nc1ccc(Cl)c(Cl)c1)C1CCCN1S(=O)(=O)c1cccc2cccnc12 (configuration not stated)	-5	-3	-2	.	-2
COc1ccccc1OCCC(=O)OCC(=O)c1[nH]c(C)c(C(C)=O)c1C	-2	0	-1	1	2
